Screening results as filed in PubChem BioAssay.
The list is not random: actives were taken first. Their share in the collection is about 1.9%.
HTR5A inv ctr: HTR5A inverse agonism, opioid heterodimer counter-screen; P47898; HTR5A cell line, luminescence; inhibition, % at 9.3 µM; 340,000 tested, 0.083% active; AID 504634; in the data active = inhibition mostly above about 23%, no sharp cut-off; inactive = mostly below about 18%
Target sequence (P47898 whole entry, looked up): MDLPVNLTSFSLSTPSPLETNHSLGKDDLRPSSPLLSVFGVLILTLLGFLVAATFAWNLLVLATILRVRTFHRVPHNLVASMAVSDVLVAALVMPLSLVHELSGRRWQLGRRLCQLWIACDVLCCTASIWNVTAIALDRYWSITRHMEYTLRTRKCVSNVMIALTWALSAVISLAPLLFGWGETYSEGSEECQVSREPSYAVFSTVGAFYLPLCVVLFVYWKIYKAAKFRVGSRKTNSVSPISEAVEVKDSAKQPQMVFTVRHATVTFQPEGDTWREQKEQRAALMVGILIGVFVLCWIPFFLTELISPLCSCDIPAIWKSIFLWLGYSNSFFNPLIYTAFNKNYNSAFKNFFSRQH
MsrA inh: bovine MsrA inhibition; inhibition, % at 15.5 µM; purified bovine MsrA, absorbance read-out; 360,000 tested, 0.75% active; in the data active = inhibition above about 4.5%
MOR-DOR inv ag-1: inverse agonist of human OPRM1-OPRD1 heterodimerization. P35372+P41143. cell-based MOR-DOR heterodimer luminescence, inverse agonism. inhibition, % at 9.3 µM. 340,000 tested, 0.21% active. AID 504357; in the data active = inhibition above about 22%, passing the limit was not always enough
MsrA act: bovine methionine sulfoxide reductase A activation | purified bovine MsrA, absorbance read-out | activation, % at 10.6 µM | 360,000 tested, 0.3% active | AID 602163; in the data active = activation above about 7.5%
HTR5A ag ctr: HTR5A agonism, opioid heterodimer counter-screen. activation, % at 9.3 µM. 340,000 tested, 0.61% active. HTR5A agonist assay, luminescence, cell-based; in the data active = activation mostly above about 9.5%, no sharp cut-off; inactive = mostly below about 7.6%
MOR-DOR ag-1: OPRM1-OPRD1 heterodimerization agonism; P35372+P41143; cells, luminescence; activation, % at 9.3 µM; 340,000 tested, 0.3% active; AID 504326; in the data active = activation above about 18%
OPRM1-D1 inv cf: OPRM1-OPRD1 heterodimer inverse agonism, confirmation; shares compounds with MOR-DOR inv ag-1; cells expressing OPRM1/OPRD1 heterodimer, luminescence; inhibition, % at 9.3 µM; 580 tested, 20% active; in the data active = inhibition above about 32%
HTR5A inv ctr2: counter-screen for OPRM1-OPRD1 inverse agonists: human HTR5A inverse agonism. shares compounds with MOR-DOR inv ag-1. 580 tested, under 10 active. HTR5A-expressing cells, luminescence. inhibition, % at 9.3 µM
MOR-DOR inv ag-2: counter-screen for HTR5A inverse agonists: OPRM1-OPRD1 heterodimerization inverse agonism; shares compounds with HTR5A inv ctr; U2OS counter-screen cells, complementation luminescence; inhibition, % at 9.3 µM; 190 tested, under 10 active; AID 504912
HTR5A inv confrm: confirmation of human HTR5A inverse agonists; shares compounds with HTR5A inv ctr; HTR5A-expressing cells, inverse agonism, luminescence; inhibition, % at 9.3 µM; 190 tested, under 10 active
MOR-DOR ag-2: counter-screen for HTR5A agonists: OPRM1-OPRD1 heterodimerization agonism; shares compounds with HTR5A ag ctr; U2OS counter-screen cells, complementation luminescence, 3 h; activation, % at 9.3 µM; 800 tested, 13% active; AID 504913; in the data active = activation above about 18%
HTR5A ag confirm: HTR5A (human) agonism, confirmation; shares compounds with HTR5A ag ctr; HTR5A agonist cell assay, luminescence; activation, % at 9.3 µM; 800 tested, 17% active; AID 504915; in the data active = activation above about 17%
MsrA act confirm: confirmation of bovine methionine sulfoxide reductase A activators; shares compounds with MsrA act; purified bovine MsrA, absorbance read-out; activation, % at 10.6 µM; 1,000 tested, 12% active; AID 602270; in the data active = activation above about 4%;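 also: enzyme coupled to thioredoxin and thioredoxin reductase with NADPH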
MsrA conf: bovine MsrA inhibition, confirmed. shares compounds with MsrA inh. purified bovine MsrA, absorbance read-out. inhibition, % at 15.5 µM. 2,300 tested, 41% active. AID 651822; in the data active = inhibition above about 4.5%;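 also: coupled to thioredoxin reductase with NADPH and selenocystamine and DMSO as substrate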
A number is an active result; n = inactive; x = not tested or not shown. Unless noted, no rule for the calls is given here.

SMILES	HTR5A inv ctr	MsrA inh	MOR-DOR inv ag-1	MsrA act	HTR5A ag ctr	MOR-DOR ag-1	MOR-DOR inv ag-2	HTR5A inv confrm	others
COCc1ccc(CN2CCCC(C(=O)Nc3ccccc3-c3ccc(OC)cc3)C2)o1 (stereo not given)	n	n	n	n	n	n	x	x
CCOC(=O)c1cc2sc(C)cc2n1CC(=O)N1CCOCC1	n	n	n	n	n	n	x	x
CC(=O)NC(C)(c1ccccc1)c1nc(-c2ccc(F)c(Cl)c2)cs1 (stereo not given)	x	n	x	n	x	x	x	x
NC(c1csc(Nc2ccccn2)n1)C1CCCCC1 (stereo not given)	x	n	x	n	x	x	x	x
CCO[C@@H]1OC(C(=O)N2CCN(Cc3ccccc3)CC2)=C[C@H](c2ccc(Br)cc2)[C@H]1CCCO	37	n	n	n	n	n	n	n
CC(=O)C1=C(C)N(Cc2ccc(Cl)cc2)C(=S)NC1c1cccc(Br)c1 (stereo not given)	x	n	x	x	x	x	x	x
COc1cccc(C(C(=O)NC(C)(C)C)N(C(=O)CCC(=O)Nc2cc(C)on2)C(C)(C)C)c1OC (stereo not given)	91	n	n	n	n	n	n	n
COC(=O)c1c(-c2ccc(OC)cc2)c2c(c3c4cc(F)ccc4n(S(=O)(=O)c4ccc(C)cc4)c13)C(=O)N(C)C2	x	n	x	x	x	x	x	x
CNS(=O)(=O)c1cccc(C(=O)OCC(=O)c2cc3ccccc3o2)c1	37	24	77	n	n	n	x	x	OPRM1-D1 inv cf=n;HTR5A inv ctr2=n;MsrA conf=19
Cc1cccc2c1N(CCOc1ccccc1Cl)C(=O)C2=O	n	n	34	8.0	n	n	x	x	OPRM1-D1 inv cf=n;HTR5A inv ctr2=n;MsrA act confirm=n
COC(=O)[C@@]12C[C@@H](CC(=O)N3CCOCC3)C(=O)N(Cc3ccccc3)C1=CCC(C)(C)C2	x	n	x	x	x	x	x	x
CSc1ccc(Oc2cccc3c2S(=O)(=O)N(C2CC2)C[C@@H](COCc2ccccc2)O3)cc1C	x	n	x	x	x	x	x	x
Cc1sc(NC(=O)CS(=O)(=O)c2ccccc2)c(C#N)c1C	41	n	n	n	n	n	n	n
O=c1[nH]n2c(=O)c3c([nH]c2c1N=Nc1cccc(Cl)c1)CCCC3	42	n	n	n	n	n	n	n
COc1ccc(-c2cccc3c2NC(=O)C3=O)cc1OC	n	n	64	n	n	n	x	x	OPRM1-D1 inv cf=42;HTR5A inv ctr2=n
Cc1nn(-c2ccccc2)nc1C(=O)Nc1ccccc1C(=O)NCC1CC1	x	n	x	x	x	x	x	x
CCOC(=O)CCNC(=O)N1CCCC(Cc2ccccc2)(C(=O)OCC)C1 (stereo not given)	24	n	n	n	n	n	n	n
COCCCNC(=O)c1cc(C(=O)c2ccccc2Br)c[nH]1	71	n	n	n	n	n	n	n
CCOC(=O)C1=C(C)OC(N)=C(C#N)C1c1ccsc1 (stereo not given)	n	x	n	n	n	n	x	x
CCOc1cc(N2CCOCC2)c(OCC)cc1NC(=O)c1oc2ccccc2c1C	24	n	n	n	n	n	n	n
N#CC(C#N)=NNc1ccc([N+](=O)[O-])cc1	n	n	31	n	15	n	x	x	OPRM1-D1 inv cf=n;HTR5A inv ctr2=n;MOR-DOR ag-2=n;HTR5A ag confirm=n
N=C1C=CC(=C(c2ccc(N)cc2)c2ccc(N)cc2)C=C1	31	n	n	n	n	n	n	n
CCCCCCC12C(=Cc3cc4c(cc31)OCCO4)c1cc(OC)c(OC)cc1C(CC(=O)O)N2C(=O)OC (stereo not given)	x	n	x	x	x	x	x	x
COc1ccc(/C=C/C(=O)NCCCNC(=O)/C=C/c2ccc(OC)c(OC)c2)cc1OC	n	n	n	n	n	n	x	x
CN1C(=O)/C(=C/c2cc3c(cc2Br)OCO3)NC1=S	23	n	n	n	n	n	n	n
SMILES	HTR5A inv ctr	MsrA inh	MOR-DOR inv ag-1	MsrA act	HTR5A ag ctr	MOR-DOR ag-1	MOR-DOR inv ag-2	HTR5A inv confrm	others
COc1ccccc1Cc1c(-c2ccc(Cl)cc2)nc2ccc(C)cn12	x	n	x	x	x	x	x	x
CCn1c(-c2ccc(-c3ccccc3)cc2)c[nH]c1=S	33	n	n	n	n	n	n	n
CC(C)(C)OC(=O)C[C@@H]1C/C=C\C[C@H](CC(=O)N(CCO)Cc2ccccc2)C(=O)NC[C@@H](c2ccccc2)OC1=O	n	n	56	n	n	n	x	x	OPRM1-D1 inv cf=n;HTR5A inv ctr2=n
COC(=O)C1=C(C)N(Cc2ccccc2)C(=S)NC1c1cccc(Br)c1 (stereo not given)	x	n	x	x	x	x	x	x
CC1(C)C(c2ccccc2)=NC(c2ccc(Br)cc2)N1O (stereo not given)	n	n	46	n	n	n	x	x	OPRM1-D1 inv cf=n;HTR5A inv ctr2=n
CCCCCCCCN1C(=O)[C@@H](CC(=O)NCCCOC)C[C@@]2(C(=O)OC)C1=C[C@H](C1CCCC1)O[C@@H]2C	x	n	x	x	x	x	x	x
O=S(=O)(Nc1cc(Sc2cccc3cccnc23)c(O)c2ccccc12)c1ccc(F)cc1	x	n	x	x	x	x	x	x
CCOC(=O)C1=CCN(S(=O)(=O)c2ccc(F)cc2)C1c1ccc(Cl)cc1 (stereo not given)	x	n	x	x	x	x	x	x
CC(=O)N1C[C@H]2CON(C)[C@H]2C[C@H]1c1ccccc1-c1ccccc1	x	n	x	x	x	x	x	x
CCN1c2ccccc2S(=O)(=O)c2ccccc21	34	n	n	n	n	n	n	n
N#CC1=C(N)Oc2c(ccc3cccnc23)C1c1ccccc1 (stereo not given)	33	n	n	n	n	n	n	n
CN(C)c1ccc2nc3c(=O)[nH]c(=O)nc-3n(CC(O)C(O)C(O)CO)c2c1 (stereo not given)	33	n	n	n	n	n	n	85
Cn1ccnc1Sc1cc(NCCCO)c([N+](=O)[O-])c2nonc12	n	5.7	37	n	n	n	x	x	OPRM1-D1 inv cf=n;HTR5A inv ctr2=n;MsrA conf=n
CC(C(=O)Nc1ccccc1)C(=O)Nc1ccccc1	n	n	n	n	n	n	x	x
